# Rows were chosen to be rich in hits. Some 10% of all compounds tested hit in one or more screens of this group.
# GLS inh: inhibitors of human glutaminase (GLS); GLS enzymatic activity, qHTS titration; Potency, µM (series often up to 45.5 µM), for inactives: top-dose activity change, negative = inhibition, most hits filed as inhibitors; AID 624170; actives 0.21% (n = 410,000); also: % is scaled to controls: 0 for no effect and ±100 for the full control effect
#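 hKGA in 45 mM KH2PO4 (pH 8.2), 0.02% Tween-20 with compound, then 1mM L-Glutamine (stock as added) plus glutamate oxidase/HRP/Amplex red coupling mix. Fluorescence read initially and after 30 min at RT; signal change reflects glutamate formation.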
# HP1b binding inh: blocks HP1-beta chromodomain binding to methylated histone tails. P83916. AlphaScreen HP1-beta / biotin-H3K9me3 peptide binding. Potency, µM (highest dose often 114 µM), for the others: top-dose activity change, negative = inhibition, actives largely listed as inhibitors. actives 0.56% (n = 390,000). AID 540317; also: nearly all actives have a fitted effect of over 70% in size
# Target sequence (P83916 whole entry, looked up): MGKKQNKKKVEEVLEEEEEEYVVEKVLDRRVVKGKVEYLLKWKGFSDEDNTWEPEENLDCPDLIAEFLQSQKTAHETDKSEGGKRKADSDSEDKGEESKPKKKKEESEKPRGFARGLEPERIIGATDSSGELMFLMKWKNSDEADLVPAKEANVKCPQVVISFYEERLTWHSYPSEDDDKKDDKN
#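 HP1-beta protein (50 nM final) preincubated 30 min at room temperature with biotinylated H3(1-18)K9me3 peptide (50 nM) in PBS pH 7.4, 0.01% Tween-20, then compound added for 30 min. AlphaScreen streptavidin donor/nickel chelate acceptor beads (10 ug/mL final), 30 min dark, luminescence read.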
# G9a inh: G9a (human) methyltransferase inhibition. Potency, µM (series often up to 102 µM), for inactives: at the top dose activity, negative = inhibition, usual class: inhibitors. Q96KQ7. actives 8.8% (n = 350,000). G9a H3K9 monomethylation, AlphaScreen, 2 h. AID 504332; also: % is scaled to controls: 0 for no effect and ±100 for the full control effect; nearly all actives have a fitted effect of over 75% in size
# Target sequence (Q96KQ7 913-1193 limits assumed): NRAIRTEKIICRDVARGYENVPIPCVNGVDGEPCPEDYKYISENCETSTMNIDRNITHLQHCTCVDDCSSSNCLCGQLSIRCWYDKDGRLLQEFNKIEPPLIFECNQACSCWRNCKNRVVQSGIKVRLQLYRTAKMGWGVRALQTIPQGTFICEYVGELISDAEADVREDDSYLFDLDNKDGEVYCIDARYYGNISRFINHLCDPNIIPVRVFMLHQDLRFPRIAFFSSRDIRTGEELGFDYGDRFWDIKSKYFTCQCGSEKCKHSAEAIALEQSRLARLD
#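 Chemiluminescent proximity detection of H3K9 monomethylation, read after 10 min bead incubation in the dark. Reaction: 20 nM G9a, 500 nM biotin-H3K9 peptide, 20 uM SAM cofactor, 2 h, room temperature, following 15 min enzyme-compound preincubation.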
# BAZ2B block: blocks human BAZ2B; Q9UIF8; AlphaScreen BAZ2B-H3K14Ac peptide displacement; Potency, µM (series often up to 114 µM), for inactives: at the highest dose activity change, negative = inhibition, usual class: inhibitors; actives 4.4% (n = 360,000); AID 504333; also: % is scaled to controls: 0 for no effect and ±100 for the full control effect; nearly all actives have a fitted effect of over 60% in size
#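 Inhibition is scored as reduced AlphaScreen emission. The BAZ2B/b-H3(5-23)K14Ac complex (50 nM each) in PBS pH 7.4, 0.01% Tween-20 meets compound (up to 110 uM) for 30 min at RT before bead addition.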
# JMJD2A Tudor inh: JMJD2A Tudor domain (human) inhibition. O75164. AlphaScreen JMJD2A-Tudor / H3K4me3 peptide binding. Potency, µM (highest dose often 114 µM), for the others: top-dose activity change, negative = inhibition, usual class: inhibitors. actives 4.4% (n = 390,000); also: % is scaled to controls: 0 for no effect and ±100 for the full control effect; nearly all actives have a fitted effect of over 50% in size
# The depositor's hits bear a star; ? = inconclusive; . = not tested or not shown; [ ] = remark or other dose. Calls follow the shape of the dose curve; as a rule, active = well fitted curve in the direction sought with a large enough effect; inconclusive = small, poorly fitted or top-dose-only effect, or another doubt; inactive = no such curve, though single readings can be large; an effect the other way counts as inactive or inconclusive. Potency is read from the fitted curve at half-maximal effect.
SMILES,GLS inh,HP1b binding inh,G9a inh,BAZ2B block,JMJD2A Tudor inh
CC(=O)Nn1cc2c(c1-c1ccccc1)c(=O)n(C)c(=O)n2C,-6.9%,6.0%,?,7.1%,-17.8%
CC(=O)c1ccc(NC(=O)COC(=O)Cc2ccsc2)cc1,3.2%,49.0%,.,.,3.2%
Cc1ccc(C(=O)c2c3ccc(N)cc3nn2CCC(N)=O)cc1,7.4%,12.5%,44.7µM*,?,?
Oc1ccccc1Nc1nc(NCc2ccco2)c2ccccc2n1,15.2%,-18.7%,50.1µM*,44.7µM*,?
CCSc1ncc(Cl)c(C(=O)Nc2ccc(S(=O)(=O)N(C)c3ccccc3)cc2)n1,-2.8%,18.2%,-20.6%[59 µM],-15.7%,-28.1%
CCCCNC(=O)c1[nH]c(=O)cnc1-c1ccccc1,0.1%,.,.,.,.
CCn1c(C(=O)Nc2ccccc2C(=O)OC)cc2sc(Cl)cc21,-5.8%,118.8%,25.0%[59 µM],8.0%,40.7%
NC(=O)C1CCN(c2nc(-c3ccccc3-c3ccccc3)cs2)CC1,6.9%,-14.6%,-1.3%[12.7 µM],?,44.7µM*
CCOc1ccc(NC(=O)Cn2c(=O)n(CCc3ccccc3)c(=O)c3c4c(sc32)CN(C(C)=O)CC4)cc1,-2.0%,44.9%,15.1%[59 µM],3.7%,5.5%
COc1ccc(C2=CC3=C(Br)C(=O)C(C)(OC(=O)c4cccs4)C(=O)C3=CO2)cc1 (centres undefined),1.4%,?,.,.,28.2µM*
C/C(=N\NC(=O)c1cc(-c2cccc([N+](=O)[O-])c2)n[nH]1)c1ccccc1O,-0.2%,27.2%,15.7%,8.91µM*,14.1µM*
Cc1ccc2c(nc3s/c(=C/c4cccs4)c(=O)n32)c1C,7.6%,-13.0%,7.94µM*,.,?
CC(C)CC(=O)NC1(C(F)(F)F)C(=O)Nc2c1c(=O)[nH]c(=O)n2Cc1ccco1 (centres undefined),-24.4%,45.6%,?,?,?
Cc1ccc(C)c(N2CCN(C(=O)CCS(=O)(=O)c3cc(Br)cc4c3N(C(=O)C3CC3)CC4)CC2)c1,-12.1%,7.8%,-7.9%[59 µM],-13.6%,-27.4%
COc1ccc(C(C#N)N2N=C(C)CC2c2ccccc2)cc1 (centres undefined),-8.6%,32.0%,44.7µM*,-2.9%,-3.5%
NC(=S)NN=C1c2ccccc2-c2ccccc21,8.0%,?,-24.6%,?,50.1µM*
Cc1ccc(CCNC(=O)c2cn(C)c3ccc(S(=O)(=O)N4CCCCC4)cc3c2=O)cc1,-8.0%,35.0%,5.8%[59 µM],.,-4.0%
Cc1cccc(N2CCN(C(=O)C3CCN(c4ncnc5c4nc4n5CCCCC4)CC3)CC2)c1C,2.5%,12.8%,-13.3%,?,?
COc1ccc(-c2ccc(=O)n(CC(=O)Nc3ccc(N(C)C)cc3)n2)cc1,37.3%,?,5.01µM*,31.6µM*,56.2µM*
O=C(Nc1nnc(SCC(=O)N2CCOCC2)s1)C1CC(=O)N(c2ccc(F)cc2)C1 (centres undefined),-1.9%,41.7%,19.3%[12.7 µM],-12.7%,-5.2%
C=CCN1C(=O)N/C(=C/c2ccc(N3CCOCC3)o2)C1=O,.,.,31.6µM*,1.4%,.
COc1ccc(OCC(=O)N/N=C2\CCCCc3ccccc32)cc1,?,8.3%,-6.8%,-31.2%,14.1µM*
COc1ccc(C2=CC(=O)CC(c3ccc(OC)cc3)C2)cc1 (centres undefined),-10.8%,29.4%,-2.8%,-16.5%,-3.4%
Cc1cc(CCNC=O)c(C)c2c1oc1ccccc12,0.6%,12.2%,.,.,-21.5%
CCN1CCN(S(=O)(=O)c2ccc(Cl)c(C(=O)N(C)C(c3ccccc3)c3ccccc3)c2)CC1,-4.7%,-1.8%,8.91µM*,-38.0%,-30.5%
SMILES,GLS inh,HP1b binding inh,G9a inh,BAZ2B block,JMJD2A Tudor inh
COc1ccccc1N1CCN(C(=S)NC(=O)/C=C/c2ccccc2)CC1,5.4%,28.1%,4.7%[59 µM],-4.0%,-6.1%
CN(C)c1ccc(N=Nc2ccc3ncccc3c2)cc1,1.6%,?,.,.,3.16µM*
Cc1nc2ccc(N=NN(C)C)cc2[nH]1,0.4%,15.8µM*,.,-21.3%,-22.8%
COc1ccc(-c2nc3cnc(N4CCNCC4)nc3n(CCC#N)c2=O)cc1,.,.,5.5%[12.7 µM],.,.
CC(=O)N1CCC[C@@]2(CCN(Cc3ccc(C#N)cc3)C2)C1,.,.,-16.0%[12.7 µM],.,.
Cc1cccc2c(N)c3c(nc12)N(C)CC3,14.0%,-19.7%,50.1µM*,50.1µM*,17.8µM*
CCCn1c(-c2ccc(S(=O)(=O)N3CCOCC3)cc2)csc1=Nc1ccc(OCC)cc1,-0.1%,?,12.6µM*,?,?
Cc1ccc(NC(=O)CN2CC(C)SC2=NC2CCCCC2)cc1 (centres undefined),-0.1%,2.8%,50.1µM*,7.3%,-3.4%
Cc1nc(CN(C)c2ncnc3ccc(-c4ccc5c(c4)OCO5)cc23)cs1,9.7%,.,.,.,89.1µM*
CCOC(=O)C1=C(N)Oc2cc(C)n(C)c(=O)c2C1c1ccncc1 (centres undefined),14.7%,19.8%,50.1µM*,-2.7%,7.9%[57.1 µM]
O=C(CCN1C(=O)/C(=C/c2ccc(Cl)cc2)SC1=S)NCCCn1ccnc1,2.4%,47.0%,?,39.8µM*,-4.3%
COCCCNc1nc(NCc2ccccc2OC)c2cnn(C)c2n1,2.7%,35.2%,48.3%[59 µM],3.2%,-23.8%
NS(=O)(=O)c1ccc(NC(=S)NC(=O)c2ccc3c(c2)OCO3)cc1,12.3%,16.5%,39.8µM*,-21.7%,10.0%
Cc1cccc(C)c1NC(=O)c1sc(-n2nc(C)c(Cc3ccccc3)c2C)nc1C,3.5%,45.0%,-1.7%[59 µM],-10.1%,-3.0%
COc1ccc(C(=O)/C=C/c2ccc(N(C)C)cc2)c(OC)c1,-14.6%,43.1%,-1.2%,-10.5%,-4.7%
COc1ccc(NC(=O)NC2COc3ccccc3C2)cc1Cl (centres undefined),-11.3%,11.7%[57 µM],-1.0%[59 µM],1.1%,-18.5%
CC1=NOC(=O)/C1=C\c1ccc(-c2ccccc2Br)o1,?,?,7.08µM*,25.1µM*,20µM*

# Screens deposited in PubChem BioAssay by National Center for Advancing Translational Sciences (NCATS).
